Bioassay records from PubChem BioAssay.
Shown are actives, neighbours in structure and some others; about 2.4% of the full set was active somewhere.
POLK inh – qHTS for Inhibitors of Polymerase Kappa; purified Pol kappa, fluorescent DNA synthesis assay, 10 min; DNA polymerase kappa (Homo sapiens), Q9UBT6; AID 588579, 2011; Potency, µM (series often up to 107 µM), hits mostly inhibitors; 400,000 compounds, 0.53% hits
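First, compounds were pin-transferred onto 10 nM Pol kappa. After 15 min at room temperature, substrate was added to 50 nM final. Fluorescence was then measured kinetically at 0 and 10 min.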
POLH inh – qHTS for Inhibitors of Polymerase Eta; Potency, µM (titrated, usually from 114 µM), most hits filed as inhibitors; 390,000 compounds, 1.2% hits; recombinant Pol eta, fluorescent DNA replication assay; DNA polymerase eta (Homo sapiens), Q9Y253
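Pol eta at 10 nM preincubated with compounds 15 min at room temperature; reaction started with fluorescent substrate (50 nM final) and read kinetically at 0 and 10 min.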
Pol beta inh – qHTS Assay for Inhibitors of DNA Polymerase Beta | P06746 | Pol beta primer extension/strand displacement, fluorescence kinetic | Potency, µM (highest dose often 114 µM), hits mostly inhibitors | 340,000 compounds, 1.3% hits
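Homogeneous kinetic assay of primer extension and strand displacement by 10 nM Pol beta, preincubated 15 min at room temperature with compound before 50 nM substrate (final) was added. Read at 0 and 10 min; four-parameter Hill fit.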
TDP1 block – qHTS Assay for Inhibitors of Tyrosyl-DNA Phosphodiesterase (TDP1). Tyrosyl-DNA phosphodiesterase 1 (Homo sapiens), Q9NUW8. recombinant TDP1, AlphaScreen DNA substrate cleavage. Potency, µM (doses to about 130 µM), most hits filed as inhibitors. 350,000 compounds, 0.28% hits. AID 485290, 2010; note: nearly all actives have a fitted effect of over 40% in size
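Recombinant human Tdp1 (E. coli-expressed, 1 nM final) preincubated with compounds 15 min at room temperature, then 5'-biotin/3'-phosphotyrosine-FITC DNA substrate (15 nM final) added for 5 min. AlphaScreen beads (10 ug/ml final) added 10 min; cleavage lowers signal.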
POLI inh – qHTS for Inhibitors of Polymerase Iota; 390,000 compounds, 1% hits; DNA polymerase iota (Homo sapiens), Q9UNA4; Pol iota fluorescent replication assay, 10 min; Potency, µM (highest dose often 115 µM), actives largely listed as inhibitors
Target sequence (Q9UNA4 whole entry, looked up): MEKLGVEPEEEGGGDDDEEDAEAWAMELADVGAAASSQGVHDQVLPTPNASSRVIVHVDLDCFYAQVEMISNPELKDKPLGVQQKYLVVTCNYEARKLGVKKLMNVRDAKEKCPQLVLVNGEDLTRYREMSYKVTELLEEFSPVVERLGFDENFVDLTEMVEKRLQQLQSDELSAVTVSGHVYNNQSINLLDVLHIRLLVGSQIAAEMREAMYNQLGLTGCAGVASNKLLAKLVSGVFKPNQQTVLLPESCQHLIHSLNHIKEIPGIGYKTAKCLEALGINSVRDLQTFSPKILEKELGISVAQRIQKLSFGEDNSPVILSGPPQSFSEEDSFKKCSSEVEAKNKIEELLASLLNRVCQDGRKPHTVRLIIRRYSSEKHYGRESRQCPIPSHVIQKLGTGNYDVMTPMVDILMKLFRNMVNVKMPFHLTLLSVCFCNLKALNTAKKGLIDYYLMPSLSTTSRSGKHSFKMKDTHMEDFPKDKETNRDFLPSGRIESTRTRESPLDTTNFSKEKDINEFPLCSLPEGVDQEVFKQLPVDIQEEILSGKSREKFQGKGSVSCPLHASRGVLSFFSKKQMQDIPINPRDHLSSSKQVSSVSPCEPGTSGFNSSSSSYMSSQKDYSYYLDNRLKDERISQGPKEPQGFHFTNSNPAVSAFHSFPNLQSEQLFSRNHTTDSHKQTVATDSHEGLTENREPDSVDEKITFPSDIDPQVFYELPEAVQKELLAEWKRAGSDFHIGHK
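Pol iota at 10 nM preincubated 15 min with compounds at room temperature; reaction started with fluorescent substrate, 50 nM final. Fluorescence read kinetically at 0 and 10 min; buffer-only wells as negative control.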
Numbers stand for hits; – = inactive; ? = inconclusive; · = no result shown; ! = not active in a repeat; [ ] = remark or other dose. Calls come from the whole dose curve; as a rule, active = well fitted curve in the direction sought with a large enough effect; inconclusive = small, poorly fitted or top-dose-only effect, or another doubt; inactive = no such curve, though single readings can be large; an effect the other way counts as inactive or inconclusive.

SMILES | POLK inh | POLH inh | Pol beta inh | TDP1 block | POLI inh
COc1cccc(N=c2oc3c(C)ncc(CO)c3cc2C(=O)Nc2ccccc2OC)c1 | · | · | – | – | ·
Cc1cccc(Cn2cnc3c(cnn3C(C)(C)C)c2=O)c1F | – | · | · | · | –
CCOC(=O)c1cnc2cc(C(F)(F)F)ccc2c1Nc1cc(C)ccc1OC | – | – | – | – | –
CCc1nn(CC(=O)Nc2ccc(C)c(F)c2)c(=O)c2cc3cc(C)ccc3n12 | – | – | – | – | ?
COc1ccc(/C=C/C(=O)O)cc1S(=O)(=O)N1CCCC1 | – | 17.8µM | ? | – | –
CCC(=O)Nc1ccc(C(=O)CSc2nnc(-c3ccccc3F)n2C2CC2)cc1 | – | ? | 28µM | – | ?
CC(C)C(=O)N/N=C/c1ccc(OCc2ccccc2)cc1 | – | – | – | – | –
CN(C)[C@H]1C(=O)C(C(=O)NCN2CCCC2)=C(O)[C@]2(O)C(=O)C3=C(O)c4c(O)cccc4[C@@](C)(O)[C@H]3C[C@@H]12 | 4.7µM | · | · | ? | ·
Cc1c(C(=O)O)c(O)cc2c1C(=O)c1c(O)c([C@H]3O[C@H](CO)[C@@H](O)[C@H](O)[C@H]3O)c(O)c(O)c1C2=O | 3.2µM | · | · | 0.71µM! | 79µM
NC(=O)CC(NC(=O)Cc1cccc2ccccc12)c1ccc(NC2CCCCCC2)c([N+](=O)[O-])c1 (centres undefined) | – | – | – | – | ?
O=C(Cn1ncc2c3ccccc3n(Cc3ccccc3)c2c1=O)Nc1ccccc1C(F)(F)F | – | – | – | – | –
CC(=O)c1ccc(NC(=O)CSc2ccc(-c3ccco3)nn2)cc1 | – | ? | 28.2µM | ? | 44.7µM
CCn1c(=O)c2sccc2n2c(CCC(=O)Nc3ccc(C(C)C)cc3)nnc12 | – | – | ? | – | –
O=C(NCCc1c[nH]c2ccccc12)OCCSS(=O)(=O)O | – | – | – | – | 25.1µM
COc1ccc(O)c(C2Nc3ccccc3C(=O)N2Cc2ccccc2)c1 (centres undefined) | · | · | · | – | ·
COc1cc(-c2noc(-c3ccc(NCc4cccnc4)c([N+](=O)[O-])c3)n2)cc(OC)c1OC | – | – | 45µM | – | –
Cc1ccccc1CS(=O)(=O)Cc1ccc(C(=O)NCCc2ccc(Cl)cc2)o1 | – | – | – | – | –
Cc1ccc(S(=O)(=O)N2CCOCC2)cc1NC(=O)COC(=O)/C=C/c1ccco1 | – | – | · | 28.2µM | ?
O=C1CCc2cc(S(=O)(=O)NCc3ccccc3)cc3c2N1CC3 | – | – | – | –[0.505 µM] | –
OCCCc1nc2n(n1)C(c1cccs1)C=C(c1ccc(Br)cc1)N2 (centres undefined) | · | · | – | – | ·
CCCCCCC/C=C\CCCCCCCCC(=O)O | ? | ? | ? | – | 28µM
COc1cc(/C=N/NC(=O)c2ccc3c(c2)OCCO3)c(Br)c(Br)c1O | 89µM | ? | ? | – | ?
CC1CC=CC2C1C(=O)N(Cc1ccccc1)C2c1ccc(F)c(Br)c1 (centres undefined) | – | · | · | – | –
Clc1ccc(/C=C/c2ccnc3ccccc23)c(Cl)c1 | – | · | · | · | –
Cc1ccc2c(Cl)cc(Cl)c(OCC(=O)NCc3ccco3)c2n1 | · | · | 12.6µM | · | ·
SMILES | POLK inh | POLH inh | Pol beta inh | TDP1 block | POLI inh
O=C1CSC2(C(=O)N(Cc3ccccc3F)c3ccccc32)N1c1cccc(C(F)(F)F)c1 (centres undefined) | – | – | – | – | –
COc1cc(/C=C2/CCCC(C(=O)C(F)(F)F)=C2O)ccc1O | – | – | – | · | –
CCCCNC(=O)CSc1nnc(Cc2ccc(Cl)c(Cl)c2)c(=O)[nH]1 | 89.1µM | – | – | – | ?
CCOc1ccc(NC(=S)Nc2ccc3nsnc3c2)cc1 | – | 22.4µM | ? | – | 10µM
CC(=C1SC(=S)NC1=O)c1ccccc1 | – | – | · | · | 89µM
S=C(Nc1cccnc1)Nc1cccc2cnccc12 | – | – | – | – | ?
CCN(CC)CCn1c2ccccc2c2cnc(N)c(C#N)c21 | ? | ? | 14.1µM | – | ?
Cn1nnnc1Sc1ncnc2scc(-c3ccccc3)c12 | – | ? | 28.2µM | – | ?
Cc1c(Cl)cccc1NC(=O)CSc1nc(=O)[nH]c2c1CCCC2 | – | – | – | – | –
Cc1cc(C)c2oc(-c3ccc(C)c(NC(=O)/C=C/c4ccco4)c3)nc2c1 | – | ? | ? | – | 22.4µM
COc1c(Cl)cccc1NC(=O)c1c(NC(=O)Cc2ccccc2)sc2c1CCCC2 | · | · | · | – | ·
O=C(OCc1cc(=O)n2nc(-c3cccs3)sc2n1)c1cccc(Cl)c1 | – | – | 39.8µM | – | ?
O=C(CN1CCN(C(=O)c2ccco2)CC1)Nc1c2c(nc3c1CCC3)CCCC2 | – | – | – | 89.1µM | –
Cc1ccc(C)c(S(=O)(=O)c2nnn3c2nc(N2CCCCC2)c2sccc23)c1 | – | – | – | – | –
Cc1ccc(S(=O)(=O)N(CC(O)Cn2c3ccccc3c3ccccc32)c2cccc(C(=O)N(C)C)c2)cc1 (centres undefined) | 79.4µM | – | – | · | 89.1µM
CC1OC(OCC2OC(Oc3c(-c4ccc(O)c(O)c4)oc4cc(O)cc(O)c4c3=O)C(O)C(O)C2O)C(O)C(O)C1O (centres undefined) | 6.3µM | · | · | – | ·
CCOc1cc(Br)cc(C(c2c(C(=O)O)[nH]c3ccccc23)c2c(C(=O)O)[nH]c3ccccc23)c1O | ? | 79.4µM | ? | · | –
COc1cc2[nH]c3c(=O)n(CCN4CCCCC4)cnc3c2cc1OC | 22.4µM | – | – | – | –
CCSC1=N/C(=C\c2ccc(-c3ccccc3[N+](=O)[O-])o2)C(=O)S1 | – | – | – | – | –
CC(C)C[C@@H](CNCC(=O)[C@H](Cc1c[nH]c2ccccc12)NC(=O)c1[nH]cnc1C(=O)N[C@@H](C)CN)NC(=O)c1nc[nH]c1C(=O)N[C@@H](CC(=O)O)C(=O)O | – | – | · | · | ?
O=S(=O)(c1ccccc1)N1CCSC1c1ccco1 (centres undefined) | – | ? | 44.7µM | – | ?
N#Cc1cc2c(OCC(O)CN3CCN(C(c4ccccc4)c4ccccc4)CC3)cccc2[nH]1 (centres undefined) | –[19.4 µM] | · | · | – | ·
O=C(CNC(=O)c1cccc2ccccc12)OC(C(=O)Nc1cc(C(F)(F)F)ccc1Cl)c1ccccc1 (centres undefined) | · | · | · | – | ·
COc1cc2c(c(OC)c1OC)-c1c(cc(OC)c(OC)c1OC)CC(C)C(C)C2 (centres undefined) | – | · | · | – | ·
Cc1ccccc1C(=O)OCc1cc(=O)n2nc(-c3cccs3)sc2n1 | – | – | 31.6µM | – | ?
COc1cc(OC)c(/C=C/c2ccccn2)c(OC)c1 | – | · | · | · | –
Cn1c2ccccc2c2cc(/C=N/NC(=O)c3ccc(N)cc3)ccc21 | ? | ? | 10µM | – | ?
NC(N)=NCCC[C@H](NC(=O)CNC(=O)c1ccccc1)C(=O)Nc1cc(C(F)(F)F)ccc1Cl | · | · | · | – | ·
